# Compounds with a hit are over-represented: about 4.2% of the library has one in this group of screens.
# tim23-1 inh: inhibits growth of tim23-1 mutant yeast | inhibition, % at 20 µM | S. cerevisiae tim23-1 growth, BacTiter-Glo luminescence, 24 h | 330,000 compounds, 1.3% hits;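 active means growth inhibition of the mutant yeast at or above 50%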;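 further: temperature-sensitive mutant grown at 25 °C; plate controls were DMSO-treated mutant yeast for no effect and medium wells lacking yeast for full effect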
# PfHsp90 set2: growth inhibition of yeast expressing Plasmodium Hsp90 | S. cerevisiae expressing PfHsp90, BacTiter-Glo ATP, 48 h; yeast lacking PDR1 and PDR3 efflux regulators | inhibition, % at 9.4 µM | 310,000 compounds, 0.32% hits;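 active means every replicate shows inhibition above about 80%, whatever the replicate mean, limit read from the data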;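 further: 0% = DMSO neutral controls and 100% = 20 µM radicicol positive controls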
# TIM10 inh: TIM10 yeast growth inhibition. inhibition, % at 10 µM. AID 463195. S. cerevisiae TIM10 strain growth, BacTiter-Glo luminescence, 24 h. 330,000 compounds, 1.4% hits;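 active means inhibition of 40% or more at the single tested concentration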;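 further: wild-type TIM10 isogenic control strain grown at permissive 25 °C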
# NALP1 yeast inh: NALP1 inhibition; S. cerevisiae NALP1/ASC/caspase-1 growth, X-gal OD620, 72 h; inhibition, % at 10 µM; 280,000 compounds, 0.61% hits; in the data active means inhibition mostly above about 24%, no sharp cut-off; inactive means mostly below about 32%
# tim10-1 inh: tim10-1 yeast growth inhibition; 330,000 compounds, 2.2% hits; inhibition, % at 20 µM; S. cerevisiae tim10-1 ts strain growth, BacTiter-Glo, 24 h; AID 463190;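 active means inhibition of at least 40%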;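 further: mutant grown at 25 °C; 0% = DMSO wells with yeast and 100% = wells holding no yeast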
# NLRP3 yeast inh: NALP3 inhibition in yeast; AID 2825; 330,000 compounds, 0.39% hits; inhibition, % at 10 µM; Yeast reconstituted NLRP3/ASC/caspase-1, beta-gal luminescence, 24 h;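 active means inhibition of 50% or more; inactive means inhibition below 50%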;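 further: plate controls were induced DMSO wells for no effect and uninduced yeast grown without galactose for full effect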
# tim23-1 confirm: tim23-1 yeast growth inhibition, confirmed. 4,400 compounds, 83% hits. S. cerevisiae tim23-1 growth, BacTiter-Glo luminescence, 24 h. AID 463218. inhibition, % at 20 µM. shares compounds with tim23-1 inh;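 active means inhibition above about 39% in either of two replicate wells at 20 µM, limit read from the data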;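 further: temperature-sensitive tim23-1 mutant grown at 25 °C; 0% = DMSO wells with yeast and 100% = medium wells without yeast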
# Starred values were filed as active, the others as inactive; ? = inconclusive; / = no result given.
SMILES,tim23-1 inh,PfHsp90 set2,TIM10 inh,NALP1 yeast inh,tim10-1 inh,NLRP3 yeast inh,tim23-1 confirm
CCSc1ccc([C@@H]2[C@H]3C(=O)N(CC)C(=O)[C@H]3[C@]3(C(=O)OC)CCCCN23)cc1,81*,10,19,/,27,21,45*
Cc1nnc(-c2ccc(Cl)cc2)nc1NCCN(C)C,-6,45,2,21,5,-3,/
CCn1c(/C=N/c2nc3ccccc3n2C)nc2ccccc21,56*,5,18,-14,31,-8,42*
O=[N+]([O-])c1ccc2nc(Cl)nc(-c3ccccc3)c2c1,54*,18,40,4,31,9,48*
FC(F)(F)c1ccc(/C=N/NC(=S)NC2CCCCC2)cc1,-34,6,-5,-1,31,2,/
CC(C)=CCCC1(C)C=Cc2c(c(C)cc3c2[nH]c2cc(O)ccc23)O1 (stereo not given),22,51,-3,-1,21,3,/
Cc1ccc2c(Cl)c(C)c(N3CCCCC3)nc2n1,67*,-23,17,46*,27,25,58*
CCNC(=S)N/N=C/c1cn(Cc2ccccc2F)c2ccccc12,18,-48,30,16,14,17,/
COc1cccc(CNc2ccc([N+](=O)[O-])cc2Cl)c1O,58*,-30,13,7,36,36,65*
Cc1nn(-c2ccc(Cl)c(Cl)c2Cl)c(=O)c2ccccc12,54*,/,8,3,40,40,46*
O=C(OCc1c(-c2ccccc2)ncc2ccccc12)c1ccco1,55*,-8,28,/,24,37,40
O=C(COC(=O)C1CCN(c2ccc(C(F)(F)F)cn2)CC1)Nc1ccc(Cl)cn1,28,-15,26,0,14,19,/
Nc1ccc(S(=O)(=O)c2cc(O)c3ccccc3c2O)cc1,/,-10,/,/,/,/,/
CCOc1ccccc1NC(=S)NC1CC2CCC1C2 (stereo not given),33,-2,16,-5,37,13,/
COc1ccc(C)cc1NC(=O)c1nn(-c2ccccc2)cc1OC,55*,-22,-6,22,0,33,68*
COc1ccc(-c2cc3ccccc3oc2=O)cc1NC(=O)c1ccc(Br)o1,-25,-34,-2,48,-20,-7,/
COc1ccc(C2CC(O)(c3ccccc3)Oc3c(C)ccc(C)c32)cc1 (stereo not given),53*,?,21,/,22,16,55*
CCCCCCCCCCCCCCCC(O)C(N)CO (stereo not given),52*,22,11,41,23,41,44*
COc1ccc(/C=N/NC(=O)c2ccoc2C)cc1OC,10,4,-13,18,2,7,/
c1ccc(CNc2nc(-c3ccccc3)nc3ccccc23)cc1,56*,2,21,10,33,28,24
CCn1c(N2CCN(S(=O)(=O)c3ccc(OC)cc3)CC2)nc2ccccc21,59*,7,-12,1,-12,11,44*
O=c1c2cnn(-c3ccccc3)c2nc(-c2ccco2)n1-c1ccccc1,48,-19,29,10,28,29,/
Cc1ccc(C(C)C)c(OCC(=O)Nn2c(=O)[nH]c3ccccc3c2=O)c1,16,-11,-11,15,16,7,/
CC1CCCN(C(=O)c2ccc(NC(=O)CC3SC(N4CCCC4)=NC3=O)cc2)C1 (stereo not given),-11,/,-1,/,13,12,/
COc1ccc(NC(=S)NC2CC3CCC2C3)c(OC)c1 (stereo not given),63*,-7,26,-2,22,2,11
SMILES,tim23-1 inh,PfHsp90 set2,TIM10 inh,NALP1 yeast inh,tim10-1 inh,NLRP3 yeast inh,tim23-1 confirm
Cc1cccc(OCC(=O)N(Cc2ccco2)c2c(N)n(Cc3ccccc3)c(=O)[nH]c2=O)c1,51*,28,8,/,-2,5,23
CC(O)C(NC(=O)OCc1ccccc1)C(=O)OCc1ccccc1 (stereo not given),6,-4,1,/,5,12,/
Cc1nc(-c2ccc(NC(=O)c3ccccc3)cc2)cs1,54*,49,22,5,-2,39,53*
CCOC(=O)C(=CNNc1ccccc1)C(=O)OCC,52*,-30,20,-6,40,19,79*
O=C(Oc1c(Cl)cc(Cl)c2cccnc12)N1CCCCC1,40,-50,21,6,37,13,/
CCN=c1scc(-c2ccc(F)cc2)n1/N=C/c1ccccn1,58*,16,20,-6,-4,2,70*
COc1ccc2cc(C=NS(=O)(=O)c3ccc(C)cc3)n(C)c2c1,5,-6,-8,/,-2,12,/
COc1ccc(N(CC(=O)NC2CCCC2)C(=O)Cn2nnc(-c3ccc(F)cc3)n2)cc1,9,1,19,4,-7,-6,/
Oc1ccc(Br)cc1CNc1cnc2ccccc2c1,76*,-35,27,1,19,23,68*
Cc1ccc(S(=O)(=O)N(Cc2cc3ccccc3[nH]c2=O)c2cccc(C)c2)cc1,1,-8,2,-1,7,0,/
CN(CC(=O)Nc1ccccc1Br)C(=O)C(Cc1ccccc1)NC(=O)c1ccccc1 (stereo not given),18,-5,4,-1,3,-8,/
Oc1ccc(/C=C/c2ccc3cccc(O)c3n2)cc1Br,53*,108*,14,10,30,19,71*
CCOC(=O)CNC(c1ccccc1)c1cc(Br)ccc1NC(=O)OCC (stereo not given),22,-2,20,12,30,7,/
CCOC(=O)c1c(-c2ccccc2)oc2ccc(O)cc12,59*,-31,19,12,13,18,56*
Cc1ccc(C(C)C)c(Oc2nnnn2-c2ccccc2)c1,27,-12,9,-24,-5,-91,/
O=C(CN1C(=O)C(=O)N(CCC2=CCCCC2)C1=O)c1c[nH]c2ccccc12,60*,-1,40,/,13,6,39*
CCN(CC)c1ccc(C(=O)OCC(=O)Nc2cc(C)on2)cc1,37,19,11,/,11,19,/
C/C(=N\N(c1ccccc1)c1ccccc1)c1ccc(O)cc1,54*,17,20,8,-6,16,44*
CC(NC(=S)NC(=O)c1cccs1)c1ccccc1 (stereo not given),52*,-21,29,/,24,16,45*
C/C(=N\Nc1ccc([N+](=O)[O-])cc1)c1cccc(N)c1,26,5,4,9,-24,33,/
CCOc1ccc(/C=N/n2c(C3CCCCC3)n[nH]c2=S)cc1,74*,50,37,-2,28,24,21
NS(=O)(=O)Cc1noc2ccccc12,13,-15,-3,-9,4,-4,/
CCN(CC)CCC(c1ccc2c(c1)OCO2)c1c(O)cc(OC)cc1OC (stereo not given),0,8,-4,7,-13,7,/
Cc1ccc(S(=O)(=O)N(C)C)cc1NC(=O)C(C)OC(=O)c1cc[n+]([O-])cc1 (stereo not given),8,-9,8,/,6,9,/
